Experimental findings from the supplement of paper PMC7156485 are described below.
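Note: TDF is a line of transformed human dermal fibroblasts of mesenchymal origin.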

The test deals with HCC1569. As to the kind of experiment: H1.0 immunofluorescence intensity relative to DMSO (% of DMSO); higher = stronger H1.0 induction, active = 140 or more. The following applies: concentration: 10 µM; 24 h. In outline: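 Using 384-well plates with 800 cells per well in RPMI plus 10% FBS, HCC1569 and TDF cells were exposed to compounds at 10 µM, in triplicate, for 24 h at 37 °C. Imaging of six fields per well at ×10 followed H1.0 and DAPI staining. The reported quantity, H1.0 nuclear intensity or cell number, is a median of replicates given as percent of the plate control, and HCC1569 values were smoothed for positional effects.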
As for `COC1=CC(=O)CC(C)C12Oc1c(Cl)c(OC)cc(OC)c1C2=O` (single isomer, unassigned; (+)) [(+)-Griseofulvin], the H1.0 immunofluorescence intensity is 95.6 (inactive).

On to `S=C([S-])OC1CC2CC1C1CCCC21.[K+]` [D-609 potassium], for which the H1.0 immunofluorescence intensity is 102 (inactive).

With `Cc1ccccc1/N=N/c1ccc(NC(=O)c2ccnn2C)c(C)c1`, the H1.0 immunofluorescence intensity is 110 (inactive).

Take `S=C([S-])OC1CC2CC1C1CCCC21.[K+]` (stereo not given): the H1.0 immunofluorescence intensity was 98.2 (inactive).

As for `N[C@@H](CCCC(=O)O)C(=O)O` [L-2-aminoadipic acid], the H1.0 immunofluorescence intensity is 93.6 (inactive).

`CCc1ccc(CCOc2ccc(CC3SC(=O)NC3=O)cc2)nc1` (stereo not given) [Pioglitazone]: the H1.0 immunofluorescence intensity is 102 (inactive).

As for `OC[C@H]1NC[C@@H](O)[C@@H]1O` [1,4-Dideoxy-1,4-imino-D-arabinitol], the H1.0 immunofluorescence intensity is 90.4 (inactive).

With `CC1=CC(=O)C2=C(C)CCC3C(C)C(=O)OC3C12` (stereo not given) [Leucomisine], the H1.0 immunofluorescence intensity was 95.6 (inactive).

Consider `C#CC(N)CCC(=O)O` (stereo not given) [gamma-Acetylinic GABA], for which the H1.0 immunofluorescence intensity is 84.4 (inactive).

With `COc1ccc(C2Sc3ccccc3N(CCN(C)C)C(=O)C2OC(C)=O)cc1.Cl` (stereo not given) [Diltiazem hydrochloride], the H1.0 immunofluorescence intensity is 98.3 (inactive).

For `COC(=O)C1=C(C)NC(C)=C(C(=O)OCCN(C)Cc2ccccc2)C1c1cccc([N+](=O)[O-])c1.Cl` (stereo not given) [Nicardipine hydrochloride], the H1.0 immunofluorescence intensity was 100 (inactive).

For the compound `Nc1nc2ccccc2c2ccccc12` [6-phenanthridinamine], the H1.0 immunofluorescence intensity is 117 (inactive).

On to `Cc1ncc([N+](=O)[O-])n1CCO` [Metronidazole], for which the H1.0 immunofluorescence intensity is 99.3 (inactive).

For `Cc1ccc(-c2ncc(Cl)cc2-c2ccc(S(C)(=O)=O)cc2)cn1` [Etoricoxib], the H1.0 immunofluorescence intensity is 92.2 (inactive).

In the case of `CCN1C(=O)C=CC1=O` [N-Ethylmaleimide], the H1.0 immunofluorescence intensity is 91.7 (inactive).

Take `CCCCCCCCCCCCCC(=O)O` [Tetradecanoic acid]: the H1.0 immunofluorescence intensity is 102 (inactive).

Consider `N=C(N)c1ccc(OCCCCCOc2ccc(C(=N)N)cc2)cc1.O=S([O-])OCCO.O=S([O-])OCCO` [Pentamidine isethionate], for which the H1.0 immunofluorescence intensity was 97.2 (inactive).

With `O=C(O)CO.[NH2-].[NH2-].[Pt+2]` [Nedaplatin], the H1.0 immunofluorescence intensity was 104 (inactive).

For the compound `CN1CCN(c2c(F)cc3c(=O)c(C(=O)O)cn4c3c2SCC4)CC1` [Rufloxacin], the H1.0 immunofluorescence intensity was 95.2 (inactive).

For `Cl.Cl.NCCNc1ncc(C(N)=O)c(Nc2cccc(C(F)(F)F)c2)n1.O.O` [Syk Inhibitor II], the H1.0 immunofluorescence intensity is 148 (active).

Consider `CCCCCCCCCCCCCCCC(=O)NCCc1ccc(O)c(O)c1` [Palmitoyl dopamine], for which the H1.0 immunofluorescence intensity was 105 (inactive).

`CCCCCC=CCC=CCC=CCCCCCCC(=O)OC(COCCCCCCCCCCCCCCCC)COP(=O)([O-])OCC[N+](C)(C)C` (stereo not given): the H1.0 immunofluorescence intensity is 96.9 (inactive).

For the compound `COc1c2c(nc3ccccc13)OC(C(C)(O)CO)C2` (stereo not given) [Dubinidine], the H1.0 immunofluorescence intensity was 106 (inactive).

For `CNC(=O)C1OC(n2cnc3c(NCc4ccc(N)cc4)ncnc32)C(O)C1O` (stereo not given), the H1.0 immunofluorescence intensity is 90.6 (inactive).

Turning to `CN(C(Cc1ccc(OS(=O)(=O)c2cccc3cnccc23)cc1)C(=O)N1CCN(c2ccccc2)CC1)S(=O)(=O)c1cccc2cnccc12` (stereo not given), the H1.0 immunofluorescence intensity was 127 (inactive).

For `O=C(O)c1cc(N(Cc2ccccc2O)Cc2ccccc2O)ccc1O` [Lavendustin B], the H1.0 immunofluorescence intensity is 93.1 (inactive).

Take `COC(=O)CCc1ccc(OCC(O)CNC(C)C)cc1` (stereo not given) [Esmolol]: the H1.0 immunofluorescence intensity is 91.9 (inactive).

For `Clc1ccc2c(c1)CCc1cccnc1C2=C1CCNCC1` [Desloratadine], the H1.0 immunofluorescence intensity is 108 (inactive).

Consider `CC(=O)N1CCN(c2ccc(OCC3COC(Cn4ccnc4)(c4ccc(Cl)cc4Cl)O3)cc2)CC1` (stereo not given) [Ketoconazole], for which the H1.0 immunofluorescence intensity was 118 (inactive).

As to `Nc1nccc2c1ncn2C1OC(CO)C(O)C1O` (stereo not given) [3-deazaadenosine], the H1.0 immunofluorescence intensity was 88.8 (inactive).

With `CN(C)CCN1C(=O)c2ccccc2N(C)c2ccccc21` [Dibenzepine], the H1.0 immunofluorescence intensity is 111 (inactive).

`COc1ccc2cc1Oc1ccc(cc1)CC1c3cc(c(OC)cc3CCN1C)Oc1c(OC)c(OC)c(OC)c3c1C(C2)N(C)CC3` (stereo not given) [Hernandezine]: the H1.0 immunofluorescence intensity was 110 (inactive).

As for `O=c1oc2c(O)c(O)cc3c(=O)oc4c(O)c(O)cc1c4c23` [Ellagic acid], the H1.0 immunofluorescence intensity is 90.6 (inactive).

With `CC1CCN(C(=O)CC#N)CC1N(C)c1ncnc2[nH]ccc12` (stereo not given) [Tasocitinib], the H1.0 immunofluorescence intensity was 73.7 (inactive).

In the case of `O.O=c1c(O)c(-c2ccc(O)cc2O)oc2cc(O)cc(O)c12`, the H1.0 immunofluorescence intensity was 98.8 (inactive).

As for `O=c1nc[nH]c2c1ncn2C1CCC(CO)O1` (stereo not given) [Didanosine], the H1.0 immunofluorescence intensity is 109 (inactive).

Turning to `O=C1NC(=O)C(=Cc2ccc3c(c2)OC(F)(F)O3)S1` [PI 3-KbInhibitor II], the H1.0 immunofluorescence intensity is 112 (inactive).

With `O=c1cc(-c2ccc(O)c(O)c2)oc2cc(O)c(C3OC(CO)C(O)C(O)C3O)c(O)c12` (stereo not given) [Homoorientin], the H1.0 immunofluorescence intensity was 90.4 (inactive).

For the compound `[N-]=[N+]=Nc1ccc(C(=O)CSCC(NC(=O)CCC(N)C(=O)O)C(=O)NCC(=O)O)cc1` (stereo not drawn) [S-(p-Azidophenacyl)glutathione], the H1.0 immunofluorescence intensity is 79.9 (inactive).

Take `COc1ccc(-c2cc(C(O)C3CCCCN3)c3ccccc3n2)cc1.Cl.Cl` (stereo not given): the H1.0 immunofluorescence intensity was 157 (active).
